Shown are actives, neighbours in structure and some others; about 3.3% of the full set was active somewhere.
LmPK inhibitor = LmPK (Leishmania mexicana) enzyme inhibition | Q27686 | purified LmPK, Kinase-Glo ATP luminescence, 1 h | Potency, µM (series often up to 57.5 µM), actives largely listed as inhibitors | 0.37% of 290,000 active
Target sequence (Q27686 whole entry, looked up): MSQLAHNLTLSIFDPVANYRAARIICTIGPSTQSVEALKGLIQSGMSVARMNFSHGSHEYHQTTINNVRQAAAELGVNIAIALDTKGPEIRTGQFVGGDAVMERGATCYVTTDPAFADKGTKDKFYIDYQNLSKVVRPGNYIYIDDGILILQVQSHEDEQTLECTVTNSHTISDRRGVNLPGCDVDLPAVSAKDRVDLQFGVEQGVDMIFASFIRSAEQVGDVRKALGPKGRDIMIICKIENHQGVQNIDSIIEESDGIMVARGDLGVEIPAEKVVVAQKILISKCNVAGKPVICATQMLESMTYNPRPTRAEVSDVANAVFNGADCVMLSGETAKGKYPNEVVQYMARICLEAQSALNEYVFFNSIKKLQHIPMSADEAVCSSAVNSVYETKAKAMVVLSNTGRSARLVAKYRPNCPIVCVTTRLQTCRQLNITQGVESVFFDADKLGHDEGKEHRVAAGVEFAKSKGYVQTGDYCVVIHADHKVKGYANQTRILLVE
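In 50 mM imidazole pH 7.2 with 7 mM MgCl2, LmPK (0.1 nM) turned over PEP (0.5 mM) and ADP (0.1 mM) for 1 h at room temperature. Luciferase read-out of ATP.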
Sm TGR block = S. mansoni TGR enzyme inhibition | Q962Y6 | purified TGR, DTNB reduction, TNB absorbance 405 nm | Potency, µM (highest dose often 114 µM), most hits filed as inhibitors | 3% of 360,000 active | AID 485364; further: nearly all actives have a fitted effect of over 60% in size
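TGR 20 nM + NADPH 100 uM (dispensed conc.), cpd preinc 15 min RT; start with NADPH (500 uM addition) then DTNB (15 mM addition). Kinetic TNB absorbance, 405 nm filter. Four-parameter Hill fit across titration.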
SARS PLpro yeast = blocks SARS-CoV papain-like protease in a yeast assay; S. cerevisiae expressing SARS-CoV PLpro, growth rescue; Potency, µM (highest dose often 32.9 µM), most hits filed as activators; 0.19% of 330,000 active; AID 485353; calls by dose curve; further: nearly all actives have a fitted effect of over 55% in size
RE007 growth inh = less growth of the S. pombe RE007 Vpr strain; S. pombe RE007 Vpr strain, BacTiter-Glo ATP luminescence, 24 h; Potency, µM (titrated, usually from 92.2 µM), most hits filed as inhibitors; 0.21% of 360,000 active; active means well fitted falling curve with a large enough effect; inconclusive means small, poorly fitted or top-dose-only effect; inactive means no such curve, though single readings can be large or run the other way; further: nearly all actives have a fitted effect of over 50% in size
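Fission yeast RE007 carrying one integrated HIV-1 vpr copy, seeded at OD 0.01 in PMG+AL medium with 23 nL pinned compound. Grown 24 h at 30 degrees; viability read by BacTiter-Glo luminescence after 5 min.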
Tb PYK inh = inhibitors of Trypanosoma brucei pyruvate kinase; Q57TT1; TbPYK enzyme, Kinase-Glo Plus ATP luminescence, 45 min; Potency, µM (highest dose often 76.8 µM), most hits filed as inhibitors; 0.12% of 410,000 active; further: nearly all actives have a fitted effect of over 50% in size
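Luminescence from Kinase-Glo Plus, added after a 45-minute room-temperature reaction, served as the end-point read-out. The enzyme and substrate were preincubated with compound before ADP (130 uM final) initiated turnover. Concentration-effect curves came from normalized qHTS data.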
NS1 function inh = inhibitors of influenza NS1 protein function | Potency, µM (top dose mostly 46.1 µM) | 0.4% of 270,000 active; calls by dose curve; further: actives are rising curves; nearly all actives have a fitted effect of over 50% in size
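Growth recovery, yeast-based: influenza A NS1 expressed in S. cerevisiae causes slow growth, and suppressors are detected by OD600. The parent strain without NS1 is used as positive control.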
Numbers stand for hits; . = inactive; ? = inconclusive; / = no result given; ! = not confirmed by another sample; [ ] = remark or other dose. Unless noted, the call rests on the fitted dose curve; in most records, active means well fitted curve in the direction sought with a large enough effect; inconclusive means small, poorly fitted or top-dose-only effect, or another doubt; inactive means no such curve, though single readings can be large; an effect the other way counts as inactive or inconclusive.

SMILES	LmPK inhibitor	Sm TGR block	SARS PLpro yeast	RE007 growth inh	Tb PYK inh	NS1 function inh
C[N+](C)(CCCCCC[N+](C)(C)C1c2ccccc2-c2ccccc21)C1c2ccccc2-c2ccccc21	/	/	/	/	.	/
COc1ccc(S(=O)(=O)NCC2CCCN(Cc3ccc(C)o3)C2)cc1 (stereo unspecified)	.	35µM	.	.	.	.
NS(=O)(=O)c1ccc(N/N=C/c2ccc(C(=O)O)cc2)c([N+](=O)[O-])c1	.	.	.	.	.	.
Cc1ccccc1CNC(=O)CN1C(=O)CCCc2ccccc21	/	.	/	/	.	/
COC(=O)c1ccc(-n2nnc(-c3nc(-c4ccc5c(c4)OCO5)no3)c2C)cc1	/	.	/	/	.	/
CCOc1ccc(CNC(=O)c2ccc(Sc3ccc(C)cc3)c(N)c2)cc1OC	/	.	/	/	.	/
CC(C)CN(c1ccccc1)S(=O)(=O)c1nnc(NC(=O)c2ccco2)s1	.	35µM!	?	.	.	.
CC(=O)Nc1ccc(NC(=O)CN2C(=O)CC(c3ccco3)Sc3ccccc32)cc1 (stereo unspecified)	/	.	/	/	.	/
O=C(CNC(=O)c1ccc(F)cc1)NCc1ccc(S(=O)(=O)N2CCOCC2)cc1	/	89µM	.	.	?	/
CCCN1C(=O)/C(=C/c2ccc(C)s2)NC1=S	.	?	.	?	.	.
CCN(c1ccc(C)cc1)S(=O)(=O)c1nnc(NC(=O)c2ccco2)s1	.	22µM	.	.	.	.
O=C(Nc1ccccc1Cl)c1ccc(F)c(S(=O)(=O)NCc2ccc(Cl)c(Cl)c2)c1	/	.	/	/	.	/
CC(/C=C/c1ccco1)=N/NC(=O)c1ccc(C)nc1	.	45µM	.	.	.	.
Cc1ccc2c(c1)cc(C(=O)NCc1ccc(F)cc1)n2C	/	.	/	/	.	/
CCN1C(=O)/C(=C\c2ccc([N+](=O)[O-])s2)C(=O)NC1=S	.	2.8µM	.	/	/	/
Cc1cccc(Nc2c3c(nc4nncn24)CCC3)c1C	/	40µM	/	/	.	/
CC(/C=C/c1ccco1)=N/NC(=O)OC(C)(C)C	.	40µM	.	.	.	.
N[C@@H](Cc1cc(I)c(Oc2cc(I)c(O)c(I)c2)c(I)c1)C(=O)O	/	/	/	.[18.4 µM]	.	/
CCN(CC)S(=O)(=O)c1nnc(NC(=O)c2ccco2)s1	.	.	.	.	.	.
O=C1NC(=O)N(Cc2ccco2)C(=O)/C1=C/C=C/c1ccco1	.	2µM	.	.	.	.
Cc1ccc(C2CC2c2n[nH]c(=S)n2-c2ccc(C)cc2)cc1 (stereo unspecified)	11µM	.	?	.	?	.
CCOC(=O)C(NS(=O)(=O)c1ccccc1)(C(F)(F)F)P(=O)(OCC(C)C)OCC(C)C (stereo unspecified)	.	18µM	.	.	.	.
COc1cc(OC)c(C2CC(=O)N3CN(c4ccccc4C)CSC3=C2C#N)cc1OC (stereo unspecified)	.	31.6µM	.	/	/	3.98µM
O=C(Nc1ccccc1)c1ccc(S(=O)(=O)NCc2ccco2)cc1	.	?	.	.	.	.
CC1(C)Cc2nc3sc4c(=O)n(CC(=O)NCc5ccccc5)cnc4c3cc2CO1	.	.	.	.	.	.
SMILES	LmPK inhibitor	Sm TGR block	SARS PLpro yeast	RE007 growth inh	Tb PYK inh	NS1 function inh
O=[N+]([O-])/C(C(Cl)=C(Cl)Cl)=C(/NC1CC1)Sc1ccccc1	.	4µM	.	.	.	/
CN1C(=O)/C(=C/C=C/c2ccco2)C(=O)NC1=S	.	?	.	.	.	.
COc1cc(CN2CCN(S(=O)(=O)c3ccccc3)CC2)cc(OC)c1O	/	4.5µM	/	/	.	/
C=CCNC(=S)Nc1ccc(OC(=O)Nc2ccc(Cl)c(Cl)c2)cc1	.	35µM	.	/	.	.
O=C(C1=C[C@@H](c2ccc3c(c2)OCO3)C[C@@H](OCCCCO)O1)N1CCOCC1	.	44.7µM	.	.	.	.
NCc1c(O)ccc2ccccc12	.	13µM	.	/	/	.
CC(/C=N/NC(=O)Cc1cccs1)=C\c1ccco1	.	?	.	.[3.69 µM]	/	.
Oc1ccc2ccccc2c1CN1CCN(c2ccccc2)CC1	.	2.8µM	.	.	.	.
CCSS(=O)(=O)c1cccc2cccnc12	.	.	.	5.6µM	10µM	.
Cc1nn(C(C)(C)C)c(OC(=O)c2c(F)cccc2F)c1Sc1ccccc1	/	.	/	/	.	/
CC(=O)c1cccc(NC(=S)NC(=O)c2ccccc2)c1	.	28µM	.	.	.	.
Cc1cc2nc(-c3cccnc3SCC(=O)NCc3ccco3)[nH]c2cc1C	?	18µM	.	.	.	.
Cc1ccc(C2C=C(c3ccc(F)cc3)Nc3nc(CCCO)nn32)cc1 (stereo unspecified)	/	?	/	/	.	/
O=C(CCN1C(=O)c2ccccc2C1=O)C1=NN[C@@H]2C(=O)N(c3ccc4c(c3)OCO4)C(=O)[C@H]12	.	25µM	.	.	.	.
CC(C)n1c(-c2ccc(C(C)(C)C)cc2)n[nH]c1=S	8.9µM	.	.	.	?	.
COc1ccc2c(=O)c3c(=O)n(Cc4ccco4)c(-c4ccco4)nc3oc2c1	.	40µM	.	.	.	.
COc1ccccc1NC(=O)Cn1c(=O)n(Cc2ccco2)c(=O)c2oc3ccccc3c21	/	.	/	/	.	/
COc1ccc(N2CSC3=C(C#N)C(c4cccc(OC)c4OC)CC(=O)N3C2)cc1 (stereo unspecified)	.	22.4µM	.	.	12.6µM	.
N[C@@H](Cc1ccc(O)c(O)c1)C(=O)O	/	/	/	.[18.4 µM]	.	/
COc1ccc(C2CC(=O)N3CN(C4CCCCC4)CSC3=C2C#N)c(OC)c1 (stereo unspecified)	/	3.16µM	/	/	17.8µM	/
COc1cc(/C=C/C(=O)O[C@H]2CC[C@]34C[C@]35CC[C@]3(C)[C@@H]([C@H](C)CCC=C(C)C)CC[C@@]3(C)C5CCC4C2(C)C)ccc1O (stereo partly specified)	/	/	/	/	.	/
Cc1ccc(-n2c([C@@H]3C[C@H]3c3ccccc3)n[nH]c2=S)cc1	?	.	.	.	?	.
N#Cc1cc2c([nH]c1=O)CCCC2	.	.	.	.	.	.
COc1ccccc1N1C(=O)CC(N(O)c2ccccc2)C1=O (stereo unspecified)	.	39.8µM	.	.	.	.
CCOc1ccc(-c2cc(NC(=O)Nc3ccccc3Cl)c(C(=O)OC)s2)cc1	/	.	/	/	.	/
SMILES	LmPK inhibitor	Sm TGR block	SARS PLpro yeast	RE007 growth inh	Tb PYK inh	NS1 function inh
Cc1ccc(C(O)(COC(=O)C(C)C)COC(=O)C(C)C)c(O)c1	.	35µM	.	.	.	.
CCOc1ccc(NC(=O)c2cc(S(=O)(=O)N3CCc4ccccc43)ccc2F)cc1	/	.	/	/	.	/
O=c1c2ccccc2cnn1-c1ccc2ccccc2c1	.	.	.	.	.	.
CCn1c(SCC(=O)N/N=C/C=C/c2ccco2)nnc1-c1ccc(OC)cc1	.	32µM	.	.	.	.
c1cc(CCN2CCCCC2)ccn1	/	/	/	/	/	.
COc1ccccc1N1CCN(C(=O)c2c(C)noc2C)CC1	.	.	.	.	.	.
Cn1c(=O)c2c(nc(SCC(=O)O)n2Cc2cc3c(cc2Cl)OCO3)n(C)c1=O	.	.	.	.	25µM	.
O=C(Nc1ccccc1)c1cccc(S(=O)(=O)NCc2ccco2)c1	.	.	.	.	.	.
